According to the supplement of paper PMC3414501:
Counter-ions that a name gives are not always drawn.

How the values were obtained:
[1] = test system: S. cerevisiae SK1 pCDA2-eGFP (USY613), sporulating; assay: CDA2-GFP sporulation assay sensitivity score (z-score vs DMSO controls); higher = stronger inhibition of sporulation, active = hit call of the paper;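 note: active if sensitivity score above 5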
[2] = test system: S. cerevisiae NKY1551 his4x/his4B, sporulating; assay: HIS4 meiotic recombination assay sensitivity score (z-score vs DMSO controls); higher = stronger inhibition of sporulation/recombination, active = hit call of the paper;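 note: active if sensitivity score above 5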
[3] = test system: S. cerevisiae AD1-9 (efflux-pump deficient), vegetative growth in YPD; assay: growth sensitivity score (doubling time z-score vs DMSO controls); higher = slower growth, strongly negative scores also mark growth inhibition (complete suppression), active = hit call of the paper
Method in brief: (§1)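 Saccharomyces cerevisiae strains BY4741 and AD1-9 were seeded in rich medium in microtiter plates at an OD600 of 0.065. Compounds were added at a 1:100 dilution of DMSO stock. Optical density was read every 15 min for 24 hours on a Tecan GENios reader. Average doubling time was the time taken to reach a set generation point divided by generation number, and the growth sensitivity score was (compound mean − DMSO-control mean)/DMSO-control SD, using eight DMSO controls per experiment.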

[4] = test system: S. cerevisiae BY4741 (wild-type), vegetative growth in YPD; assay: as above
Method in brief: as §1

Row | SMILES | CDA2-GFP sporulation assay sensitivity score [1] | HIS4 meiotic recombination assay sensitivity score [2] | growth sensitivity score [3] | growth sensitivity score [4]
1 | COc1cc2nc(N3CCN(C(=O)C4CCCO4)CC3)nc(N)c2cc1OC (stereo unspecified) [Terazosin] (stock concentration (mM, diluted 1:100): 9.5) | 3.45 (inactive) | 0.92 (inactive) | -0.95 (inactive) | -0.03 (inactive)
2 | Clc1ccc2c(c1)CCc1cccnc1C2=C1CCNCC1 [Desloratadine] (stock concentration (mM, diluted 1:100): 10) | 8.67 (inactive) | 1.24 (inactive) | 60.1 (active) | -0.47 (inactive)
3 | O=c1ncc(F)c[nH]1 [5-Fluoro-2-Pyrimidone] (stock concentration (mM, diluted 1:100): 10) | 0.54 (inactive) | -0.02 (inactive) | -0.92 (inactive) | -2.08
4 | C[C@H]1C[C@H]2[C@@H]3CCC4=CC(=O)C=C[C@]4(C)[C@@]3(Cl)[C@@H](O)C[C@]2(C)[C@@]1(O)C(=O)CO [Beclomethasone] (stock concentration (mM, diluted 1:100): 10) | 1.56 (inactive) | -3.46 (inactive) | 2.68 (active) | 0.52 (inactive)
5 | C[C@]12C[C@H](O)[C@H]3[C@@H](CCC4=CC(=O)CC[C@@]43C)[C@@H]1CC[C@@H]2C(=O)CO [Corticosterone] (stock concentration (mM, diluted 1:100): 10) | 3.57 (inactive) | 1.37 (inactive) | 2.14 (active) | -0.97 (inactive)
6 | CN(C)CCC(c1ccc(Cl)cc1)c1ccccn1 (stereo unspecified) [Chlorpheniramine] (stock concentration (mM, diluted 1:100): 10) | -1.3 (inactive) | 5.73 (active) | -0.6 (inactive) | -0.56 (inactive)
7 | CNCCCCOc1ccccc1Cc1ccccc1 [Bifemelane] (stock concentration (mM, diluted 1:100): 10) | 1.21 (inactive) | 9.23 (active) | 127 (active) | 3.54 (active)
8 | Cc1nc(=O)c2cc(CN(C)c3ccc(C(=O)N[C@@H](CCC(=O)O)C(=O)O)s3)ccc2[nH]1 [Raltitrexed] (stock concentration (mM, diluted 1:100): 10) | -2.11 (inactive) | -0.01 (inactive) | -3.39 | -0.14 (inactive)
9 | COc1cc(C)c(Cc2cnc(N)nc2N)cc1OC [Ormetoprim] (stock concentration (mM, diluted 1:100): 10) | 0.05 (inactive) | -0.05 (inactive) | -2.46 | -1.06 (inactive)
10 | Clc1cccc(Cl)c1NC1=NCCN1 [Clonidine] (stock concentration (mM, diluted 1:100): 10) | -1.29 (inactive) | -0.25 (inactive) | -1.44 (inactive) | -1.97 (inactive)
11 | Nc1nc(N)nc(-c2cc(Cl)ccc2Cl)n1 [Irsogladine maleate] (stock concentration (mM, diluted 1:100): 6.9) | 0.91 (inactive) | -0.77 (inactive) | -0.44 (inactive) | -1.26 (inactive)
12 | Nc1ncnc2c1ncn2[C@@H]1O[C@H](CO)C[C@@H]1O [3-Deoxydenosine] (stock concentration (mM, diluted 1:100): 10) | 19.9 (active) | 7.05 (active) | 110 (active) | 1.06 (inactive)
13 | Nc1nc2ccc(Cl)cc2c2nc(-c3ccco3)nn12 (stock concentration (mM, diluted 1:100): 10) | -3.14 (inactive) | -0.12 (inactive) | 17.6 (active) | 5.26 (active)
14 | Nc1ccc(O)c(C(=O)O)c1 [Mesalamine] (stock concentration (mM, diluted 1:100): 10) | -1.48 (inactive) | -2.13 (inactive) | -2.51 | -0.33 (inactive)
15 | C[C@H](N[C@@H](CCc1ccccc1)C(=O)O)C(=O)N1CCC[C@H]1C(=O)O [Enalaprilat] (stock concentration (mM, diluted 1:100): 10) | 1.04 (inactive) | -0.11 (inactive) | -0.82 (inactive) | 0.34 (inactive)
16 | Nc1nc(Cl)nc2c1ncn2[C@@H]1O[C@H](CO)[C@@H](O)[C@H]1O [2-Chloroadenosine] (stock concentration (mM, diluted 1:100): 10) | -0.44 (inactive) | -0.54 (inactive) | -1.1 (inactive) | -1.07 (inactive)
17 | CS(=O)(=O)c1ccc(-c2cc(Br)sc2-c2ccc(F)cc2)cc1 (stock concentration (mM, diluted 1:100): 10) | 12.1 (inactive) | 1.98 (inactive) | 8.97 (active) | -0.63 (inactive)
18 | Cc1c(O)cccc1C(=O)N[C@@H](CSc1ccccc1)[C@H](O)CN1C[C@H]2CCCC[C@H]2C[C@H]1C(=O)NC(C)(C)C [Nelfinavir mesylate] (stock concentration (mM, diluted 1:100): 8.6) | 4.48 (inactive) | 0.21 (inactive) | 16.2 (active) | 0.56 (inactive)
19 | CC1CCN(CCCC(=O)c2ccc(F)cc2)CC1 [Metylperon] (stock concentration (mM, diluted 1:100): 10) | 4.44 (inactive) | 0.9 (inactive) | 1 (inactive) | 1.93 (inactive)
